# Compound activity (PubChem BioAssay)
# An excerpt weighted towards active compounds, which were near 2.1% of everything screened.
# ERAP1 inh – ERAP1 (human) enzyme inhibition | recombinant ERAP1, Leu-AMC fluorescence, 60 min | inhibition, % at 10.7 µM | 0.15% of 340,000 active | AID 652197;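 active means mean replicate inhibition of at least 30%, or all replicates individually reaching that 30% level; inactive means mean below 30% and not every replicate reaching it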;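 further: 0% = neutral control wells and 100% = L-leucinethiol positive control wells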
# Target sequence (Q9NZ08 whole entry, looked up): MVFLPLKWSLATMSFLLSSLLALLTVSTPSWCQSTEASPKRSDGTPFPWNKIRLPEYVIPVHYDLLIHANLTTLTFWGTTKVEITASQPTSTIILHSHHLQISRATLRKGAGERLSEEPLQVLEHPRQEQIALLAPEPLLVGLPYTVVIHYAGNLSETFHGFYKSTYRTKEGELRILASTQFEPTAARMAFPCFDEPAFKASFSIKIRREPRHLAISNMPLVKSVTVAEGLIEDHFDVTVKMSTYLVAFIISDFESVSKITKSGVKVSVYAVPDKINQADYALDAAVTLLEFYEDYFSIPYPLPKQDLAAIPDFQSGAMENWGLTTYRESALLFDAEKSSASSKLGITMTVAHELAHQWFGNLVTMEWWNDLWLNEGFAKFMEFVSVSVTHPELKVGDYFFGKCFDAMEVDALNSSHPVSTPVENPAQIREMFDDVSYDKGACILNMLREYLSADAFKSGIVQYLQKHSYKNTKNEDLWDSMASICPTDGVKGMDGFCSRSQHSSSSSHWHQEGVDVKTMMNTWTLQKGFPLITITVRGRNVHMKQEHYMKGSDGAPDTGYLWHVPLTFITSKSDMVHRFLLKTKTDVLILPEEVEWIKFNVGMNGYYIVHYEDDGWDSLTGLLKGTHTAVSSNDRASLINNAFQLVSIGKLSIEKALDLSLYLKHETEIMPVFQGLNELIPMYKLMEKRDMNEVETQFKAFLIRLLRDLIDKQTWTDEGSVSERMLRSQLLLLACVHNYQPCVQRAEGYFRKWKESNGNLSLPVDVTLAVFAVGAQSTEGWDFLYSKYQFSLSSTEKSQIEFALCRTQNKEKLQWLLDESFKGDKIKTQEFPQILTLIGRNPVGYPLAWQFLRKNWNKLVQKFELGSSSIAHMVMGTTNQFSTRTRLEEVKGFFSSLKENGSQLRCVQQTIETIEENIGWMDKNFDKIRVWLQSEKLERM
# CFTR F508del cor – CFTR F508del correction in bronchial cells | CFBE cells, YFP halide quenching; stimulated with forskolin plus potentiator P3; % fluorescence drop versus neutral controls | activity (quench increase), % at 7.58 µM | 0.36% of 350,000 active | AID 720511;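 active means mean added fluorescence quench of at least 8% versus neutral control, with both replicates also reaching 8%; inconclusive means only one of the mean or replicate conditions met; inactive means mean below 8% and not both replicates reaching 8%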;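 further: cells transiently co-express mutant CFTR-F508del with the halide-sensitive YFP; corrector assay measuring rescue of mutant channel to the surface after 24 h compound exposure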
# ARNT-TACC3 inh – ARNT/TACC3 interaction disruption; Q9Y6A5; AlphaScreen His-ARNT PAS-B/GST-TACC3 binding, luminescence; TACC3 fragment carries E629A point mutation; inhibition, % at 9.99 µM; 0.66% of 390,000 active; AID 623870;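 active means mean inhibition of replicates at least 50% and at least half of replicates each reaching 50%; inconclusive means half or more replicates reach 50% but mean below 50%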;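 further: 0% = complete ARNT plus TACC3 wells and 100% = ARNT alone without TACC3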
# PvdQ inh – P. aeruginosa PvdQ acylase inhibition. purified PvdQ acylase, fluorescence plate reader. inhibition, % at 10 µM. 0.063% of 340,000 active. AID 488965; in the data active means inhibition above about 30%, passing the limit was not always enough; inconclusive means no clear call, values can overlap the other calls;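 further: 0% = vehicle neutral wells and 100% = reference inhibitor wells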
# rRNA inh HTS – inhibitors of bacterial rRNA selective over humanized ribosomes; 1.6% of 350,000 active; GFP signal change (wild-type ribosome), % (no concentration beside the values); E. coli WT GFP vs humanized-ribosome RFP mutants, fluorescence, 24 h; active compounds read low; DMSO median 0, no signal -100; AID 720706;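 active means significant combined selectivity score with lowered wild-type GFP, culture density cut under 30%, mutant RFP and density less affected; inactive means any of these conditions unmet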
# AID977621 – growth inhibition of wild-type GFP E. coli, dose response, H69 mutant RFP, cherry-pick; shares compounds with rRNA inh HTS; E. coli wild-type GFP strain growth, fluorescence, 24 h; activity change, negative = inhibition at 50 µM; 1,900 tested, under 10 active; AID 977621;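 active means Wild-type ribosome reporter drop at least double the humanized mutant ribosome reporter drop, growth loss under a set limit; inconclusive means no clear call, values can overlap the other calls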;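 further: wild-type GFP and H69 mutant RFP strains grown together 50/50 in each well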
# AID977628 – growth of wild-type and h24-humanized E. coli strains – h24 mutant RFP vs wild-type GFP, cherry-pick, dose response | activity change, negative = inhibition at 50 µM | shares compounds with rRNA inh HTS | E. coli WT GFP strain growth, fluorescence, 24 h | AID 977628 | 1,900 tested, under 10 active;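 active means compound lowering the normal-ribosome reporter at least twice as much as the humanized-ribosome reporter, growth loss under a set limit; inconclusive means no clear call, values can overlap the other calls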;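 further: wild-type GFP and h24 humanized RFP strains co-cultured 1 to 1 per well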
# Numbers without * were called inactive; ? = inconclusive; nt = not tested or not shown.
SMILES,ERAP1 inh,CFTR F508del cor,ARNT-TACC3 inh,PvdQ inh,rRNA inh HTS,AID977621,AID977628
CC1CCC2(CC1)SCC(=O)N2c1ccc(F)cc1 (stereo not given),-1,1,-10,0,-19*,-3,-8.2
O=C(c1ccccc1)C1CN(Cc2ccccc2)CCC1(O)c1ccccc1 (stereo not given),0,0,6,-7,-18*,-0.75,nt
CC(=O)C1=C(C)NC(SCC(N)=O)=C(C#N)C1c1sccc1C (stereo not given),-2,2,-1,-10,-18,nt,nt
O=C(O)c1ccc(Cl)c(S(=O)(=O)Nc2ccccc2Cc2ccccc2)c1,-4,3,26,-14,-19*,nt,?
CCN(Cc1ccccc1)C(=O)COC(=O)c1cnc(C)cn1,-2,0,1,-4,7,nt,nt
O=S1(=O)N[C@@H](Cc2ccccc2)COc2cc(N3CCC[C@H]3CO)ccc21,nt,0,nt,nt,-16*,nt,-8.9
CC(c1ccc(F)cc1)n1c(-c2ccc3ccccc3n2)n[nH]c1=S (stereo not given),10,1,-14,5,-32*,-4.7,nt
CN(C[C@H]1N[C@@H](CO)[C@H]1c1ccc(C2=CCCCC2)cc1)S(C)(=O)=O,nt,-7,13,nt,3,nt,nt
CC(=O)Nc1cccc(Nc2nc(-c3ccccc3)nc3ccccc23)c1,1,-1,-1,-7,-22*,nt,?
Cc1nn2c(NCc3ccccn3)cc(C(C)C)nc2c1-c1ccccc1,3,-2,3,-14,-21*,nt,-14
Nc1ccc(C(=O)OCCCc2nc3cc4ccccc4cc3[nH]2)cc1,-1,0,3,-11,-17*,0.46,-0.53
Cc1ccc(C=Nc2cccnc2N)cc1,nt,nt,6,-5,nt,nt,nt
O=C(CCN1CCOCC1)c1ccccc1,0,-5,0,4,5,nt,nt
COc1ccc(-c2ccc3n(c2=O)C[C@H]2[C@H](CO)[C@@H](C(=O)NCCN4CCCC4)N(C)[C@@H]32)cc1,0,0,nt,nt,-2,nt,nt
S=C(NCc1ccccn1)Nc1cccc(Cl)c1,nt,nt,1,8,nt,nt,nt
Cc1cccc(NC(=O)COc2cccc3c2CCNC3=O)c1,-1,-5,nt,nt,-18*,-9.7,-10
Cc1ccccc1S(=O)(=O)N[C@H]1CC[C@@H](CCn2cc(-c3ccccc3)nn2)O[C@@H]1CO,4,-5,nt,nt,-8,nt,nt
CCN(CC)S(=O)(=O)c1ccc(N2CCCC2)c(NC(=O)c2ccccc2OC)c1,0,-1,-24,-14,-21*,-16,-9.8
COc1ccc(NC(=O)c2c(C)noc2C)cc1S(=O)(=O)N1CCCCC1,0,0,nt,nt,1,nt,nt
CC(=O)CSc1ccc(-c2nc3ccccc3[nH]2)cn1,0,-2,nt,1,-24*,2.8,-1.7
CN(C(=O)c1cccc(NC(=O)Cc2cccc(NC(=O)C3CCN(C(=O)CCc4ccccc4)CC3)c2)c1)C1CC1,nt,-3,0,-15,-38*,nt,?
CNC(=O)c1cc(C(=O)c2ccc(C(F)(F)F)cc2F)c[nH]1,0,1,-4,-2,-25*,-7,?
CC(C)NC(=O)N(C)C[C@@H]1Oc2ccc(NS(C)(=O)=O)cc2C(=O)N([C@H](C)CO)C[C@@H]1C,4,-2,-6,nt,4,nt,nt
CSc1ccc(CN(C)CC(=O)NC(C)c2ccccc2)cc1 (stereo not given),2,0,-3,0,-31*,-6.8,nt
CC1CCc2nc3ccccc3c(C(=O)OCC(=O)N(C)C3CCS(=O)(=O)C3)c2C1 (stereo not given),0,1,-9,-12,-6,nt,nt
SMILES,ERAP1 inh,CFTR F508del cor,ARNT-TACC3 inh,PvdQ inh,rRNA inh HTS,AID977621,AID977628
O=C(COC(=O)c1ccc([N+](=O)[O-])o1)Nc1cccc(S(=O)(=O)N2CCCCC2)c1,-2,4,0,-1,2,nt,nt
O=[N+]([O-])c1ccc(O)c(CSc2nnnn2-c2ccccc2)c1,2,1,8,12,-26*,-28,-13
CC(=O)c1ccc(NC(=O)c2ccc([N+](=O)[O-])o2)cc1,-1,6,-5,-3,-15*,nt,-6
Cc1cc(C(=O)OCC(=O)Nc2cccc(S(N)(=O)=O)c2)c2ccccc2n1,nt,-1,1,-3,-20*,-6.5,nt
COc1cccc(C(=O)Nc2nnc(S(=O)(=O)N(C)Cc3ccccc3)s2)c1,2,0,-5,-6,-23*,-17,-18
Cc1ccc(Nc2cc(C)nn2-c2nc(C)cc(C)n2)cc1,nt,nt,-1,-2,nt,nt,nt
CCn1nc(C)c(Br)c1-c1nc(CS(=O)(=O)c2ccsc2)no1,1,-1,nt,nt,-34*,-11,?
COc1cc(/C=C2/SC(=S)N(Cc3ccccc3)C2=O)ccc1OS(C)(=O)=O,-1,-1,0,15,9,nt,nt
CCN(CC)S(=O)(=O)c1cc(NC(=O)C(C)N2CCN(Cc3ccc4c(c3)OCO4)CC2)ccc1C (stereo not given),-1,1,-17,-19,-21*,?,nt
Cn1c(SCc2cccc(Br)c2)nc2ccccc2c1=O,-2,2,-6,-18,-4,nt,nt
COCc1cn(CC[C@@H]2CC[C@@H](NC(=O)Nc3ccc(Cl)cc3)[C@@H](CO)O2)nn1,1,0,-4,nt,-1,nt,nt
O=C(O)CNC(=O)C(c1ccccc1)c1ccccc1,-3,-1,0,-5,-17*,-6.8,-7
Cc1ccc(OCC(O)CN2CCN(c3ccccn3)CC2)c(C)c1 (stereo not given),-3,1,1,-7,-17*,nt,?
Cc1cc2nc(-c3ccc4c(c3)CCC4)ccn2n1,9,-3,-51,-8,-31*,nt,?
COCC(=O)Nc1ccc2c(c1)[C@H]1C[C@H](CC(=O)N[C@H](C)c3ccccc3)O[C@H](CO)[C@H]1O2,-1,2,6,nt,3,nt,nt
C[C@@H]1CN([C@@H](C)CO)C(=O)c2cc(C#Cc3ccccn3)cnc2O[C@H]1CN(C)C(=O)CCN1CCCCC1,0,0,0,nt,3,nt,nt
O=[N+]([O-])c1ccc(Cl)cc1NCc1cccnc1,0,0,17,3,-21*,-11,?
CC(C)Nc1nnc(SCC(=O)Nc2sccc2C#N)s1,-2,-3,0,-2,-25*,nt,?
